According to PubChem BioAssay (NCATS):
“And” between values parts separate entries of the source, which are not always exact repeats. Equal entries are not always repeated. Results filed as inconclusive are left out. The source made the active and inactive calls. The call rests on the fitted dose curve; in most records, active means well fitted curve in the direction sought with a large enough effect; inconclusive means small, poorly fitted or top-dose-only effect, or another doubt; inactive means no such curve, though single readings can be large; an effect the other way counts as inactive or inconclusive.

How the values were obtained:
CRL-7250 = normal cell line; experiment: Cytotoxic Profiling of Annotated Libraries Using Quantitative High-Throughput Screening (AID 1296008); conditions: Five cell lines viability, CellTiter-Glo ATP luminescence, 48-72 h; max response: hits give low values; further: nearly all actives have a fitted effect of over 60% in size; further: potency means the concentration at half of the fitted maximal effect; on max response: on the % scale 0 is the no-effect control and ±100 the full control effect
Outline: (§1)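 Cells exposed to compounds for 48 or 72 hr at 37 degrees Celsius. Viability read as ATP-coupled luminescence with CellTiter-Glo after 10 min at room temperature.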

HEK293 = experiment: as above; conditions: Five cell lines viability, CellTiter-Glo ATP luminescence, 48-72 h; max response: hits give low values
Outline: as §1

KB-3-1 = experiment: as above; conditions: Five cell lines viability, CellTiter-Glo ATP luminescence, 48-72 h; max response: hits give low values
Outline: as §1

NIH3T3 [1] = experiment: as above; conditions: Five cell lines viability, CellTiter-Glo ATP luminescence, 48-72 h; max response: hits give low values
Outline: as §1

MCC-13 = experiment: qHTS assay to identify novel small-molecules to repurpose for Merkel cell carcinoma treatment (AID 1296009); conditions: MCC and control cell lines, CellTiter-Glo viability, 72 h; series mostly up to 46 µM; further: nearly all actives have a fitted effect of over 60% in size; further: potency means the concentration at half of the fitted maximal effect
Outline: (§2)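 Cells were incubated with compound for 72 hr at 37 degree celsius before CellTiter-Glo addition. Luminescence was normalized with no-cell wells as full cytotoxicity and DMSO as baseline.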

MCC-26 = experiment: as above; conditions: MCC and control cell lines, CellTiter-Glo viability, 72 h; series mostly up to 46 µM
Outline: as §2

MKL-1 = experiment: as above; conditions: MCC and control cell lines, CellTiter-Glo viability, 72 h; series mostly up to 46 µM
Outline: as §2

MKL-2 = experiment: as above; conditions: MCC and control cell lines, CellTiter-Glo viability, 72 h; series mostly up to 46 µM
Outline: as §2

UISO = experiment: as above; conditions: MCC and control cell lines, CellTiter-Glo viability, 72 h; series mostly up to 46 µM
Outline: as §2

WaGa = experiment: as above; conditions: MCC and control cell lines, CellTiter-Glo viability, 72 h; series mostly up to 46 µM
Outline: as §2

C33A = experiment: Primary qHTS to identify gynecologic anti-cancer compounds using libraries of approved drugs and bioactive compounds (AID 1345084); conditions: Gynecologic cancer cell panel viability, ATPlite luminescence, 48 h; series mostly up to 57.5 µM; further: nearly all actives have a fitted effect of over 55% in size; further: potency means the concentration at half of the fitted maximal effect
Outline: (§3)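 48 h compound exposure at 37 C, 5% CO2; five-point qHTS. ATPlite luminescence readout of cell ATP.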

HaCat [2] = experiment: Cytotoxic Profiling of Annotated Libraries Using Quantitative High-Throughput Screening (AID 1296008); conditions: Five cell lines viability, CellTiter-Glo ATP luminescence, 48-72 h; max response: hits give low values; further: nearly all actives have a fitted effect of over 60% in size; further: potency means the concentration at half of the fitted maximal effect; on max response: on the % scale 0 is the no-effect control and ±100 the full control effect
Outline: as §1

NIH3T3 [3] = experiment: qHTS assay to identify novel small-molecules to repurpose for Merkel cell carcinoma treatment (AID 1296009); conditions: MCC and control cell lines, CellTiter-Glo viability, 72 h; at 44.8 µM (top of the series) unless noted; further: nearly all actives have a fitted effect of over 60% in size; further: potency means the concentration at half of the fitted maximal effect
Outline: as §2

CAOV3 = experiment: Primary qHTS to identify gynecologic anti-cancer compounds using libraries of approved drugs and bioactive compounds (AID 1345084); conditions: Gynecologic cancer cell panel viability, ATPlite luminescence, 48 h; series mostly up to 57.5 µM; further: nearly all actives have a fitted effect of over 55% in size; further: potency means the concentration at half of the fitted maximal effect
Outline: as §3

TAB113 = experiment: qHTS profiling for inhibitors of Plasmodium falciparum proliferation (AID 504749); conditions: P. falciparum in erythrocytes, SYBR Green DNA, 72 h; series mostly up to 28.7 µM
Outline: (§4)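 Readout was DNA-dye fluorescence from lysed cultures, ex 485/em 535 nm. Parasitized red cells had grown 72 h with compound; data scaled between 0.29 uM artemisinin and DMSO wells and corrected using vehicle-only plates.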

TAB165 = experiment: as above; conditions: P. falciparum in erythrocytes, SYBR Green DNA, 72 h; series mostly up to 28.7 µM
Outline: as §4

W2 = experiment: as above; conditions: P. falciparum in erythrocytes, SYBR Green DNA, 72 h; series mostly up to 28.7 µM
Outline: as §4

HACAT [4] = experiment: qHTS assay to identify novel small-molecules to repurpose for Merkel cell carcinoma treatment (AID 1296009); conditions: MCC and control cell lines, CellTiter-Glo viability, 72 h; at 44.8 µM (top of the series) unless noted; further: nearly all actives have a fitted effect of over 60% in size; further: potency means the concentration at half of the fitted maximal effect
Outline: as §2

O=C(O)COc1nc(Cl)c(Cl)cc1Cl
inactive: max response (CRL-7250) -6.6% | max response (HEK293) -3.5% | max response (KB-3-1) -16.3% | max response (NIH3T3 [1]) -4.26% | Potency (MCC-13) | Potency (MCC-26) | Potency (MKL-1) | Potency (MKL-2) | Potency (UISO) | Potency (WaGa) | Potency (C33A)

CC(C)(O)C(=O)Nc1ccc([N+](=O)[O-])c(C(F)(F)F)c1
inactive: max response (CRL-7250) -26.4% | max response (HEK293) -21.8% | max response (HaCat [2]) -2.45% | max response (KB-3-1) -3.83% | outcome (NIH3T3 [1]) | Potency (MCC-13) | Potency (MKL-1) | outcome (NIH3T3 [3]) | Potency (UISO)

COC(=O)c1cncn1C(C)c1ccccc1 (configuration not stated)
inactive: max response (CRL-7250) -11.1% | max response (HEK293) -16.1% | max response (HaCat [2]) -2.03% | max response (KB-3-1) -9.65% | max response (NIH3T3 [1]) 3.22% | Potency (MCC-13) | Potency (MCC-26) | Potency (MKL-1) | Potency (MKL-2) | Potency (UISO) | Potency (WaGa) | Potency (C33A) | Potency (CAOV3)

CC(Cc1ccc(O)cc1)NCC(O)c1cc(O)cc(O)c1 (configuration not stated)
inactive: max response (CRL-7250) 3.52% | max response (HEK293) -1.83% | max response (HaCat [2]) -18.5% | max response (KB-3-1) 6.39% | max response (NIH3T3 [1]) -6.43% | Potency (MCC-13) | Potency (MCC-26) | Potency (MKL-1) | Potency (MKL-2) | Potency (UISO) | Potency (WaGa)

O=C1CCC[C@@H]2[C@H]3CCCN4CCC[C@@H](CN12)[C@@H]34
inactive: max response (CRL-7250) 0.603% | max response (HEK293) -4.12% | max response (HaCat [2]) 3.98% | max response (KB-3-1) 2.17% | outcome (NIH3T3 [1]) | Potency (MCC-13) | Potency (MCC-26) | Potency (MKL-1) | Potency (MKL-2) | outcome (NIH3T3 [3]) | Potency (UISO) | Potency (WaGa)

C[C@@H]1O[C@@H](O[C@@H]2C=C3CC[C@@H]4[C@@H](CC[C@]5(C)[C@H](c6ccc(=O)oc6)CC[C@@]45O)[C@@]3(C)CC2)[C@H](O)[C@H](O)[C@H]1O
active: Potency (CRL-7250) 11.8 nM | Potency (HEK293) 0.0166 µM | Potency (HaCat [2]) 0.0469 µM | Potency (KB-3-1) 0.0264 µM | Potency (NIH3T3 [1]) 3.72 µM | Potency (MCC-13) 0.0372 µM | Potency (MKL-1) 0.105 µM | Potency (MKL-2) 0.132 µM | Potency (WaGa) 0.0418 µM

COc1cc2cc(c1Cl)N(C)C(=O)C[C@H](OC(=O)C(C)C)[C@]1(C)O[C@H]1[C@H](C)[C@@H]1C[C@@](O)(NC(=O)O1)[C@H](OC)C=CC=C(C)C2
inactive: max response (CRL-7250) -68.5% | max response (HEK293) -91.4% | max response (HaCat [2]) -21.1% | max response (NIH3T3 [1]) -88.8% | Potency (MCC-13) | Potency (MCC-26) | Potency (MKL-1) | Potency (MKL-2) | Potency (UISO) | Potency (WaGa)
active: Potency (KB-3-1) 0.332 µM

Cc1ccc(Cl)c(O)c1
inactive: Potency (TAB113) | Potency (TAB165) | Potency (W2) | max response (CRL-7250) 3.13% | max response (HEK293) -16.6% | max response (HaCat [2]) -3.88% | max response (KB-3-1) -1.89% | outcome (NIH3T3 [1]) | Potency (MCC-13) | Potency (MCC-26) | Potency (MKL-1) | Potency (MKL-2) | outcome (NIH3T3 [3]) | Potency (UISO) | Potency (WaGa) | Potency (C33A)

CC(C)(C)NC[C@H](O)c1ccc(O)cc1Cl
inactive: max response (CRL-7250) -2.25% | max response (HEK293) -9.08% | max response (KB-3-1) 9.37% | max response (NIH3T3 [1]) -4.5% | Potency (MCC-13) | Potency (MCC-26) | Potency (MKL-1) | Potency (MKL-2) | Potency (UISO) | Potency (WaGa) | Potency (CAOV3)

Nc1ccc(Sc2ccc(N)cc2)cc1
inactive: max response (CRL-7250) -36.8% | max response (HEK293) -4.95% | max response (KB-3-1) -8.88% | max response (NIH3T3 [1]) -12.3% | Potency (MCC-13) | Potency (MCC-26) | Potency (MKL-1) | Potency (MKL-2) | Potency (UISO) | Potency (WaGa) | Potency (C33A)

CC(C)[C@]12O[C@@H]1[C@@H]1O[C@]13[C@]1(O[C@H]1C[C@@H]1C4=C(CC[C@@]13C)C(=O)OC4)[C@H]2O
active: Potency (KB-3-1) 0.001 µM
inactive: max response (CRL-7250) -124% | max response (HEK293) -111% | max response (HaCat [2]) -144% | max response (NIH3T3 [1]) -117% | Potency (MCC-13) | Potency (MCC-26) | Potency (MKL-1) | Potency (MKL-2) | Potency (UISO) | Potency (WaGa)

COc1cc([C@@H]2c3cc4c(cc3[C@@H](O)C3COC(=O)C32)OCO4)cc(OC)c1O (some centres not stated)
inactive: max response (HaCat [2]) 3.35%
active: Potency (CRL-7250) 83.3 nM | Potency (HEK293) 0.0372 µM | Potency (KB-3-1) 0.0662 µM | Potency (NIH3T3 [1]) 0.132 µM | Potency (MKL-1) 2.35 µM | Potency (UISO) 0.0526 µM | Potency (WaGa) 0.0526 µM

CC(C)[C@]12O[C@H]1[C@@H]1O[C@]13[C@]1(O[C@H]1C[C@H]1C4=C(CC[C@@]13C)C(=O)OC4)[C@@H]2O
active: Potency (CRL-7250) 82 nM | Potency (HEK293) 0.0073 µM | Potency (HaCat [2]) 0.13 µM | Potency (KB-3-1) 0.0651 µM | Potency (NIH3T3 [1]) 0.092 µM | Potency (C33A) 0.708 µM

S=C(NC1CCCCC1)N1CCC(c2cnc[nH]2)CC1
inactive: max response (CRL-7250) -0.728% | max response (HEK293) -0.423% | max response (HaCat [2]) -12.4% | max response (KB-3-1) -10.7% | max response (NIH3T3 [1]) -20.5% | Potency (C33A)

Fc1cc(Br)ccc1CBr
inactive: max response (CRL-7250) -5.31% | max response (HEK293) -1.72% | outcome (HaCat [2]) | outcome (NIH3T3 [1]) | outcome (HACAT [4]) | Potency (MCC-13) | Potency (MCC-26) | Potency (MKL-1) | Potency (MKL-2) | outcome (NIH3T3 [3]) | Potency (UISO) | Potency (WaGa) | Potency (C33A)

CC[C@@]1(O)C(=O)OCc2c1cc1n(c2=O)Cc2cc3ccccc3nc2-1
active: Potency (CRL-7250) 418 nM | Potency (HEK293) 0.0418 µM | Potency (HaCat [2]) 0.0469 µM | Potency (KB-3-1) 0.469 µM | Potency (NIH3T3 [1]) 0.148 µM | Potency (MCC-13) 0.0264 µM | Potency (MCC-26) 0.0743 µM | Potency (MKL-1) 0.0332 µM | Potency (MKL-2) 0.0743 µM | Potency (UISO) 0.0296 µM | Potency (WaGa) 0.0209 µM

CCNC(=O)C[C@@H]1N=C(c2ccc(Cl)cc2)c2cc(OC)ccc2-n2c(C)nnc21
inactive: max response (HaCat [2]) -10.8% | Potency (MCC-13) | Potency (C33A)
active: Potency (CRL-7250) 1.32 µM and 1.3 µM | Potency (HEK293) 5.17 µM | Potency (NIH3T3 [1]) 1.84 µM | Potency (MKL-2) 1.66 µM | Potency (WaGa) 5.9 µM
